Experiment [1] deals with Rap guanine nucleotide exchange factor 3 (Homo sapiens) (UniProt O95398). Description: Confirmatory qHTS for antagonist of cAMP-regulated guanine nucleotide exchange factor 3 (EPAC1) (AID 1645880).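 For activity, negative = inhibition: plate controls were DMSO only for no effect and full effect of the ATA control for full effect.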 Note: nearly all actives have a fitted effect of over 55% in size. Note: potency is the fitted concentration of half-maximal effect. The conditions noted are these: EPAC1 Rap1B-BODIPY-GDP exchange, fluorescence; activity, negative = inhibition: at 115 µM (top of the series). The method in brief:
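Nucleotide exchange uses 100 nM EPAC1, 250 nM RAP1B-BODIPY-GDP and 50 uM GDP, with compounds in a concentration-titration series. After 5 min at room temperature, fluorescence (480 nm ex/540 nm em) is read every 5 min for 30 min. Data are normalized to control ATA and DMSO.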
For orientation: Quantitative high-throughput screening tests each substance at several concentrations.

Experiment [2] shares this target. Description: Confirmatory qHTS for agonist of cAMP-regulated guanine nucleotide exchange factor 3 (EPAC1) (AID 1645881).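 Note: EPAC1 catalysed release of BODIPY-GDP from Rap1B seen as fluorescence loss; 100% = effect of cAMP agonist control; nearly all actives have a fitted effect of over 75% in size.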
In experiment [3] the target is Rap guanine nucleotide exchange factor 4 (Homo sapiens) (UniProt Q8WZA2). Description: Confirmatory qHTS for agonist of cAMP-regulated guanine nucleotide exchange factor 4 (EPAC2) (AID 1645884).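 Note: nucleotide exchange releases bodipy-GDP from Rap1 and this lowers its fluorescence; % is set by controls: 0 for no effect and ±100 for the full control effect; nearly all actives have a fitted effect of over 65% in size.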
Chain of Rap guanine nucleotide exchange factor 4 (Homo sapiens) (Q8WZA2 whole entry, looked up): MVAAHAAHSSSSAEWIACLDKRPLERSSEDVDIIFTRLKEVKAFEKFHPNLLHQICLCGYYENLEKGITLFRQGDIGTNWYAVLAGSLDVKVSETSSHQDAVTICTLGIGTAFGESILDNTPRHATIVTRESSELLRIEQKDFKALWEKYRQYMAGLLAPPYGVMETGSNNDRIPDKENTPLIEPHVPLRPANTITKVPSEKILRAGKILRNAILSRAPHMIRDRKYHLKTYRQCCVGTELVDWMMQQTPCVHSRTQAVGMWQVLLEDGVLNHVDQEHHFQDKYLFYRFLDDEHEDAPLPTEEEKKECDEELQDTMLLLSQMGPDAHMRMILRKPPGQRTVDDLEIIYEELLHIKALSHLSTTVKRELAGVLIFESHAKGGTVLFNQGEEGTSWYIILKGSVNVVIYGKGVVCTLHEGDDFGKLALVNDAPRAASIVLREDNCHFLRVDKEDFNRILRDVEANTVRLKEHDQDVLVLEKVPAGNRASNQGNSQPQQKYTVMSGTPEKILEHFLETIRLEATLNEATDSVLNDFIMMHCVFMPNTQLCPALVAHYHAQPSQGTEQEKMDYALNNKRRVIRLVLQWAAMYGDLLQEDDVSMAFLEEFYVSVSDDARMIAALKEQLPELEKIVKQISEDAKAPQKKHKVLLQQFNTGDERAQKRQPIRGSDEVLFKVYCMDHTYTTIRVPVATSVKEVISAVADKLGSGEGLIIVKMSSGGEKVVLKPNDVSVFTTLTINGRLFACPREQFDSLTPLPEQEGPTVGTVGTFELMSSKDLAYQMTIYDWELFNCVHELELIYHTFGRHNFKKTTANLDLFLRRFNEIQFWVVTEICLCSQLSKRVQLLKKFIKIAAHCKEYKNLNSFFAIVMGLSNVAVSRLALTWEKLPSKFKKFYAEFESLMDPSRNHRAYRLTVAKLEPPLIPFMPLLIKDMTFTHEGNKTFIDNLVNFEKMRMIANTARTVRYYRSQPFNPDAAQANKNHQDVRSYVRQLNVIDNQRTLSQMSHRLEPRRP
Experiment [4] addresses Rap guanine nucleotide exchange factor 3 (Homo sapiens) (UniProt O95398). Kind of experiment: Counterscreen qHTS for antagonist of cAMP-regulated guanine nucleotide exchange factor 3 (EPAC1) (AID 1645888).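 Note: fluorescence loss as bound BODIPY-GDP is released from Rap1B; % of control where 0% means no effect.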 The method in brief:
(§1)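 Measured: fluorescence of BODIPY-GDP bound to Rap1B, which falls as exchange proceeds. Conditions include 50 uM competing GDP, 5 and 30 min reads, and a later cAMP challenge for antagonist detection.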
For orientation: The purpose of a counterscreen is to sort out artefacts and off-target activity.

For experiment [5] the target is unchanged. Kind of experiment: Counterscreen qHTS for agonist of cAMP-regulated guanine nucleotide exchange factor 3 (EPAC1) (AID 1645889). For activation: % of control where 0% means no effect. Note: nearly all actives have a fitted effect of over 40% in size. Note: potency is the fitted concentration of half-maximal effect. The method in brief: as §1

Structures are written as SMILES. Inconclusive results are not listed. A number with no mark means an inactive call. Active and inactive are the calls of the source. Calls come from the whole dose curve; as a rule, active = well fitted curve in the direction sought with a large enough effect; inconclusive = small, poorly fitted or top-dose-only effect, or another doubt; inactive = no such curve, though single readings can be large; an effect the other way counts as inactive or inconclusive.

Chain of Rap guanine nucleotide exchange factor 3 (Homo sapiens) (O95398 whole entry, looked up): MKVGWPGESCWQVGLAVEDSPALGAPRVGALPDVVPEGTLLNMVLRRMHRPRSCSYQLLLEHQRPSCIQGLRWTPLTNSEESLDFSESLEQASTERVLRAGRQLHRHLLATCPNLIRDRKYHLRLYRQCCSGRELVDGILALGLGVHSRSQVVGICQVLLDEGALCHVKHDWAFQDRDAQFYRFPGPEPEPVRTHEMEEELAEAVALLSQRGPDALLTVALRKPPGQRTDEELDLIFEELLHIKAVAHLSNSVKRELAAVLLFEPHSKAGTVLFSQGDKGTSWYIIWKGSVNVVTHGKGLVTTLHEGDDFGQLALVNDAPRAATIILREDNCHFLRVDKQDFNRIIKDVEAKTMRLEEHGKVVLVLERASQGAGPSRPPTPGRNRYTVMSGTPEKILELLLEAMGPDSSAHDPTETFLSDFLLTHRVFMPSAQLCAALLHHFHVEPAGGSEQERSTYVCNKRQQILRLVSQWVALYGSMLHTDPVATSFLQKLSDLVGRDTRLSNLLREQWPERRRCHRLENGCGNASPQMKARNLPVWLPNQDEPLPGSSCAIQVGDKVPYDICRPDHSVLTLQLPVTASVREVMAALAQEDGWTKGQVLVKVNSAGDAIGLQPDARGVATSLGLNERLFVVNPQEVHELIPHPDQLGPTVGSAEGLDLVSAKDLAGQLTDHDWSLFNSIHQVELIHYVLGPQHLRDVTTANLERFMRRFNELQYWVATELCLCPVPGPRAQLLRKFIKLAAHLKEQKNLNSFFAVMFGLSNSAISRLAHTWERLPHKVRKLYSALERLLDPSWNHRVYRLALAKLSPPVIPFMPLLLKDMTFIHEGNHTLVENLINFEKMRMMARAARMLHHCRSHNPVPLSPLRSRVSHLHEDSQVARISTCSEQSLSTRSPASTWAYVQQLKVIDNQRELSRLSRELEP

Regarding `CS(=O)(=O)c1ccc2c(c1)SC1=NC(=O)/C(=C/c3ccco3)C(=N)N12`, the Potency in experiment [1] was 12 µM (active). In addition, the Potency result in experiment [2], in experiment [3], in experiment [4] and in experiment [5] was “inactive” throughout.
`CNc1ccc(-c2nc(-c3ccco3)no2)cc1[N+](=O)[O-]`: the Potency result in experiment [1], in experiment [2], in experiment [3], in experiment [4] and in experiment [5] was “inactive” each time.
Turning to `COc1ccc(OC)c(NC(=O)C2(C)CCN2Cc2ccsc2)c1` (stereo not given), the Potency result in experiment [1], in experiment [2], in experiment [3], in experiment [4] and in experiment [5] was “inactive” in each case.
As for `COc1cc(C(=O)c2ccccc2)c([N+](=O)[O-])cc1OC`, the Potency entry in experiment [1], in experiment [2], in experiment [3], in experiment [4] and in experiment [5] was “inactive” each time.
For the compound `CCN(CC(=O)Nc1c(F)cccc1F)C(=O)/C=C/c1ccc2ccccc2n1`, the Potency in experiment [1] is 8.49 µM (active). For the same compound, the Potency entry in experiment [2], in experiment [3], in experiment [4] and in experiment [5] was “inactive” in each case.
For `O=[N+]([O-])c1ccc2nc(NS(=O)(=O)c3ccc(F)cc3)sc2c1`, the Potency in experiment [1] was 42.6 µM (active). The Potency result in experiment [2], in experiment [3], in experiment [4] and in experiment [5] was “inactive” each time.
On to `O=C(/C=C/c1ccco1)N1CCCC(c2ccccc2)C1` (stereo not given), for which the Potency in experiment [1] is 67.5 µM (active). Moreover, the Potency entry in experiment [2], in experiment [3], in experiment [4] and in experiment [5] was “inactive” each time.
`Cc1ccccc1-c1cc2nc(NCCN3CCNC3=O)n(C)c(=O)c2s1`: the Potency entry in experiment [1], in experiment [2], in experiment [3], in experiment [4] and in experiment [5] was “inactive” throughout.
For `Nc1nnc(CC(=O)N/N=C/c2cc([N+](=O)[O-])cc(Br)c2O)s1`, the Potency in experiment [1] was 10.7 µM (active). Also, the Potency result in experiment [2], in experiment [3], in experiment [4] and in experiment [5] was “inactive” each time.
Regarding `Cc1cccc(NC(=O)Cn2c(O)c(N=NC(=O)c3ccccc3O)c3ccccc32)c1`, in experiment [1], the Potency was 75.7 µM (active). For the same compound, the Potency entry in experiment [2], in experiment [3], in experiment [4] and in experiment [5] was “inactive” each time.
Take `COC(=O)c1cn(C(=O)c2ccccc2Cl)c2ccccc12`: the Potency result in experiment [1] and in experiment [2] was “inactive” in each case. The activation in experiment [3] was 7.27% [at 17.1 µM, percent relative to cAMP agonist control]; in experiment [5], 20.7% [at 30.8 µM]. Further, in experiment [4], the activity change, negative = inhibition is -1.26% [at 30.8 µM].
On to `O=C(c1sc2cc(F)ccc2c1Cl)N1CCN(c2ccccc2)CC1`, for which the Potency entry in experiment [1], in experiment [2], in experiment [3] and in experiment [4] was “inactive” in each case.
As for `Cn1c2c(c3ccccc31)CCN1CCC[C@]21c1ccccc1`, the Potency entry in experiment [1], in experiment [2], in experiment [3] and in experiment [4] was “inactive” in each case.
Take `O=C(c1ccco1)N(Cc1ccccc1)c1cccc([N+](=O)[O-])c1`: the Potency entry in experiment [1], in experiment [2], in experiment [3], in experiment [4] and in experiment [5] was “inactive” throughout.
For the compound `COc1ccccc1C(=O)C1CCCN(C(=O)c2ccc3c(c2)OCCO3)C1` (stereo not given), the Potency entry in experiment [1], in experiment [2], in experiment [3], in experiment [4] and in experiment [5] was “inactive” in each case.
With `COc1nc(-c2ccccc2)c2cc(Br)ccc2n1`, the Potency entry in experiment [1] and in experiment [2] was “inactive” in each case. In addition, the activation in experiment [3] was -6.23% [at 17.1 µM, percent relative to cAMP agonist control]; in experiment [5] it was 24.2% [at 30.8 µM]. Further, the activity change, negative = inhibition in experiment [4] is 8.88% [at 30.8 µM].
As for `O=C(CS(=O)(=O)c1ccccc1)c1cc2ccccc2oc1=O`, the Potency result in experiment [1] and in experiment [2] was “inactive” throughout. Besides, in experiment [3], the activation was 8.75% [at 17.1 µM, percent relative to cAMP agonist control]. Moreover, the activity change, negative = inhibition in experiment [4] was -20.4% [at 30.8 µM].
Turning to `Cc1cc2ccccc2cc1C(=O)c1ccccc1`, the Potency entry in experiment [1] and in experiment [2] was “inactive” throughout. Further, the activation in experiment [3] is 3.89% [at 17.1 µM, percent relative to cAMP agonist control]; in experiment [5], 5.51% [at 30.8 µM]. In experiment [4], the activity change, negative = inhibition was -19.3% [at 30.8 µM].
`Cc1ccc(-c2nnc(Nc3ccc4c(c3)OCO4)c3ccccc23)cc1S(N)(=O)=O`: the Potency in experiment [1] was 47.8 µM (active). The Potency entry in experiment [2], in experiment [3] and in experiment [4] was “inactive” each time.
Take `OC[C@@H]1[C@@H](c2ccc(F)cc2)C(c2cccc(Cl)c2)=NN1c1ccccc1`: the Potency result in experiment [1], in experiment [2], in experiment [3] and in experiment [4] was “inactive” in each case. In addition, the Potency in experiment [5] was 12.6 µM (active).
`Cc1ccc(-c2ccccc2C2=CC(=O)CC(C)(C)C2=O)cc1`: the Potency result in experiment [1] and in experiment [2] was “inactive” each time. The activation was -2.04% [at 17.1 µM, percent relative to cAMP agonist control] in experiment [3] and 11.7% [at 30.8 µM] in experiment [5]. Besides, in experiment [4], the activity change, negative = inhibition is 11.7% [at 30.8 µM].
`COc1cc(/C=C(\C#N)c2nc3ccccc3s2)cc([N+](=O)[O-])c1O`: the Potency in experiment [1] was 16.9 µM (active). The Potency result in experiment [2], in experiment [3], in experiment [4] and in experiment [5] was “inactive” throughout.
For the compound `CC(C1CC1)N(C(=O)NC1CCS(=O)(=O)C1)c1ccccc1` (stereo not given), the Potency result in experiment [1], in experiment [2], in experiment [3], in experiment [4] and in experiment [5] was “inactive” in each case.
With `O=C(Cc1ccc(F)cc1)Nc1ccccc1Sc1ccccc1`, the Potency result in experiment [1], in experiment [2], in experiment [3] and in experiment [4] was “inactive” in each case.
On to `Cc1ccc(S(=O)(=O)N2[C@@H](c3cccc(Cl)c3)C(C(=O)O)=CC[C@H]2c2ccc(Cl)c(Cl)c2)cc1`, for which the Potency in experiment [1] was 67.5 µM (active). Moreover, the Potency result in experiment [2], in experiment [3], in experiment [4] and in experiment [5] was “inactive” each time.
Turning to `O=C(CS(=O)(=O)c1ccccc1)c1cc2cc(F)ccc2oc1=O`, the Potency in experiment [1] is 75.7 µM (active). For the same compound, the Potency result in experiment [2], in experiment [3], in experiment [4] and in experiment [5] was “inactive” each time.
